Measurements: PubChem BioAssay AID1117319 (Southern Research Institute, 2015)
Several values for one entry are separate records, joined by “and”; a condition that tells them apart may be missing. Equal values may be shown once. Among all 260,000 compounds or so, about 1,500 (0.58%) were called active. Inconclusive results (about 5%) are left out.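 How the source made its calls: active means inhibition above a set limit at one or more doses, reproduced on every date tested; inconclusive means results disagree between test dates, or hit never tested in dose response; inactive means the rest.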 Not all results are given here. Entries with a potency or affinity are not part of this list.

biological target: Virion infectivity factor (Human immunodeficiency virus type 1 group M subtype B (isolate BH10)) + Virion infectivity factor (Human immunodeficiency virus type 1 group M subtype B (isolate BRU/LAI)) + Virion infectivity factor (Human immunodeficiency virus type 1 group M subtype B (isolate PCV12)) + Virion infectivity factor (Human immunodeficiency virus type 1 group M subtype B (isolate HXB2)) + DNA dC->dU-editing enzyme APOBEC-3G (Homo sapiens) (UniProt P69720+P69721+P69722+P69723+Q9HC16); test: inhibitors of Vif binding to APOBEC3G peptide, primary screen, biochemical, TR-FRET, GST-Vif 1-94, biotin-A3G peptide, dose response retest (AID 1117319); settings: stronger effect = higher value;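 further: Vif residues 1-94 fused to GST binding biotinylated APOBEC3G peptide 110-148; 0% = full assay without inhibitor and 100% = GST in place of GST-Vif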

inhibition, inactive:
CC(=O)Nc1ccc(S(=O)(=O)N2CCN(c3ccccn3)CC2)cc1 25%, Cc1ccc(S(=O)(=O)N2CCN(Cc3ccccn3)CC2)cc1 0.21%, O=C(O)/C(=C\c1cn(-c2ccccc2)nc1-c1cccnc1)NC(=O)c1ccccc1 -1.44%, Cc1ccc(OCc2n[nH]c(=S)n2-c2ccccc2)cc1C -3.72%, Cc1cccc(OCc2n[nH]c(=S)n2-c2ccccc2)c1 1.89%, O=C(CN1CCN(C(=O)c2ccccc2)CC1)Nc1cc(S(=O)(=O)N2CCCC2)ccc1Cl -24.1%, COC(=O)C1=C(C)NC(C)=C(C(=O)OC)C1C(=O)OCc1nc2cc(C(=O)OC)ccc2c(=O)[nH]1 -5.82%, Cc1ccc(-c2nc(N)n(S(=O)(=O)c3ccc(C)cc3)n2)cc1 0.67%, CC(C)C1Nc2ccc(S(N)(=O)=O)cc2C2C=CCC21 (stereo unspecified) 30.5%, O=C(C1CC=CCC1)N1CCN(S(=O)(=O)c2ccc(F)cc2)CC1 (stereo unspecified) -4.47%, CC(OC(=O)c1n[nH]c2ccccc12)C(=O)NC1CCCCC1C (stereo unspecified) 1.37%, CCOC(=O)N1CCN(c2ccc([N+](=O)[O-])cc2)CC1 0.75%, CCOC(=O)N1CCN(c2ccc(Cl)cc2)CC1 -2.77%, CCc1ccccc1NC(=S)N(CCCN(C)C)Cc1cc2cc3c(cc2[nH]c1=O)OCO3 -0.74%, Clc1ccc(Oc2nc(N3CCOCC3)nc(N3CCOCC3)n2)c(C2CCCCC2)c1 -3.78%, O=C(O)C1CCC(NSc2ccccc2[N+](=O)[O-])CC1 (stereo unspecified) -7.35%, CCN(C(=O)c1ccc(Cl)c([N+](=O)[O-])c1)c1ccccc1 3.48%, O=C(O)c1ccc(N2C(=O)CSC2c2cccc([N+](=O)[O-])c2)cc1 (stereo unspecified) -1.67%, O=C(O)c1cccc2c1-c1c(cccc1[N+](=O)[O-])C2 -2.94%, CCN(CC(=O)Nc1ccc(NC(C)=O)cc1)C(=O)c1ccc(N2CCC(C)CC2)c([N+](=O)[O-])c1 3.59%, O=C(NC1CC1)c1ccc2c(c1)C1C3CCC(C3)C1C(c1ccccc1)N2 (stereo unspecified) 3.47%, CC(C)Cc1cc(C(=O)Nc2cc(C(F)(F)F)ccc2Cl)no1 14.1%, C=Cc1ccc(CSc2cc(C)nc3nc(C)nn23)cc1 -4.49%, Cc1ccc(CNc2ccc3c(c2)ncn3C(C)C)cc1 15.2%, CC(C)(C)c1ccc(C(=O)C2CCCN(C(=O)CN3CCCC3=O)C2)cc1 (stereo unspecified) -3.41%, Cc1ccc(NC(=O)CCCN2C(=O)C(c3ccccc3)Oc3cccnc32)c(C)c1 (stereo unspecified) -3%, COc1ccc(C(=O)N/C(=C\c2ccco2)C(=O)OCc2ccco2)cc1 19.9%, CCCCOc1ccc(C(=O)N/C(=C\c2ccc(OC)cc2)C(=O)OCc2ccco2)cc1 -1.87%, COc1ccc2c(c1)NC(C)(C)C=C2C 32.2%, COc1cc(NCCCCCCCN)c2ncccc2c1 3.69%, COc1cc(NC(C)CCCNC(C)C)c2ncccc2c1OC (stereo unspecified) 3.4%, COC(=O)c1cc(NC(=O)COC(=O)CCc2c[nH]c3ccccc23)cc(C(=O)OC)c1 2.64%, O=C1N=C(N2CCOCC2)S/C1=C/c1ccc(-c2ccccc2Cl)o1 7.88%, CC(=O)N1CC(=O)N(Cc2ccccc2)/C(=C/c2ccccc2)C1=O 7.17%, O=C1CC(/C=C/c2ccncc2)=Nc2ccccc2N1 3.89%, O=C1CC(/C=C/c2ccccc2)=Nc2ccccc2N1 4.19%, CC1=C([N+](=O)[O-])C(c2ccc(Cl)cc2)NC(=O)N1C (stereo unspecified) 6.98%, FC(F)(F)c1ccc(N2CCN(Cc3ccc4c(c3)OCO4)CC2)nc1 -10.1%, CCOC(=O)C1=C(N)OC2=C(C(=O)CC(C)(C)C2)C1c1ccoc1 (stereo unspecified) -2.95%, CC(C)NC(=O)COc1ccc(Cl)cc1Cl -3.29%, Cc1ccc(C(=O)/C=C/Nc2cccc(O)c2)cc1 1.59%, C/C(=C\C(=O)c1ccc(Br)cc1)Nc1cccc(Cl)c1 -2.57%, O=C(Cc1ccccc1)NNC1CC(=O)N(c2ccc(Cl)cc2)C1=O (stereo unspecified) 8.41%, Cc1ccnc(SCc2cc(=O)c(OC(=O)c3ccccc3)co2)n1 6.36%, CCN(CC)c1ccc(NC(=O)Nc2ccccc2)cc1 5.11%, CCN(CC)c1ccc(C(=S)NCc2ccccc2)cc1 7.25%, COc1ccccc1NC(=O)C(C)N1C(=O)C2CCCCC2C1=O (stereo unspecified) 9.66%, COc1ccc(CCNC(=S)Nc2cc(C)ccc2C)cc1 2.7%, COc1ccc(N=C2NC(=O)/C(=C/C=C/c3ccccc3)S2)cc1 -3.43%, O=C1NC(=Nc2ccc3ccccc3c2)S/C1=C/c1ccco1 -0.8%, Cn1cccc1/C=C1\SC(=Nc2ccc(O)cc2)NC1=O -0.29%, COC(=O)/C=C1\SC(=Nc2ccc(OC)cc2)NC1=O -0.91%, COc1ccc2c(c1OC)C(=O)OC2CC(=O)c1ccc2c(c1)OCO2 (stereo unspecified) -2.78%, CCOC(=O)CSc1ccc2nnc(-c3ccncc3)n2n1 3.55%, Cc1ccc(NC(=O)C2CCC2)cc1S(=O)(=O)N1CCCCCC1 0.74%, O=S(=O)(NCC(c1cccnc1)N1CCOCC1)c1ccc(Cl)cc1 (stereo unspecified) 1.91%, CC(C)c1ccccc1NC(=O)Cn1c(/C=C/c2ccccc2)nc2ccccc21 2.28%, Cc1cc(N/N=C/c2ccc(N(C)C)cc2)nc(NCc2ccccc2)n1 7.69%, CC(=O)c1ccc(S(=O)(=O)NCc2cccnc2)cc1 0.59%, COc1cc(C(C)=O)ccc1OCC(=O)N1CCCC1c1ccc2c(c1)OCCCO2 (stereo unspecified) -2.26%, CCCCn1c(SCC(=O)NCCOC)nc2ccc(N3CCOCC3)cc2c1=O 32.1% and 5.24%, CCCCn1c(SCC(=O)NCc2ccccc2)nc2ccc(N3CCOCC3)cc2c1=O 18.7%, CCCC(=O)Nc1cc(C)c(NC(=O)Cc2ccccc2)cn1 -1.31%, CCN(CC)c1cc(Cl)c2nonc2c1N 0.28%, Nc1c(N2CCCC2)cc(Cl)c2nonc12 22.8%, CCOC(=O)N1CCN(C(=O)c2c(-c3ccccc3)noc2C)CC1 -4.55%, O=C(NCc1ccco1)c1cc(-c2ccccc2)on1 -2.43%, COc1cccc(-c2cc(C(=O)NCc3ccco3)no2)c1 2.27%, Cc1onc(-c2c(F)cccc2Cl)c1C(=O)NCc1ccco1 0.03%, Cc1onc(-c2c(Cl)cccc2Cl)c1C(=O)NCc1ccco1 2.61%, O=C(NCCCn1ccnc1)C(=O)NCC1OCCN1S(=O)(=O)c1ccccc1 (stereo unspecified) 20.3%, Cc1ccc(S(=O)(=O)N2CCCc3ccccc32)cc1 3.67%, Cc1ccc(-c2sc(C(=O)NN)c(C)c2C#N)cc1 -0.1%, CCc1noc(C)c1C(=O)NC1CCCc2c1cnn2-c1cc(C)cc(C)c1 (stereo unspecified) -1.36%, O=C1N[C@@H](c2ccccc2)COC(=O)[C@H](Cc2ccc(F)cc2)CC/C=C/C[C@H]1CC(=O)N(CCO)Cc1ccccc1 3.93%, COc1cccc(-c2cccc(NC(=O)C3CCN(CCCn4cccn4)CC3)c2)c1 6%, CCn1nc(C(=O)Nc2cc(Cl)ccc2-n2cncn2)c2ccccc2c1=O -6.28%, C=CCn1c(O)c(C(CC)=Nc2ccccc2NC(=O)CC)c(=O)[nH]c1=O 30.8%, C=CCn1c(O)c(C(CC)=NCc2cccnc2)c(=O)[nH]c1=O 7.28%, Cc1ccc(OCc2n[nH]c(=S)n2Cc2ccccc2)cc1 24.6%, O=C(Cc1ccccc1)Nc1ccc(N2CCN(Cc3ccccc3F)CC2)cc1 6.73%, COC(=O)C1CCN(C(=O)CCCOc2ccccc2)CC1 8.9%, CC(=O)Nc1ccc(SCC(=O)Nc2ccccc2N2CCOCC2)cc1 -9.09%, COC(=O)c1cc(C(=O)OC)cc(S(=O)(=O)Nc2ccc(Cl)c(N)c2)c1 -4.45%, C=CCN=c1scc(-c2ccccc2)n1/N=C/c1ccccn1 11.2%, COc1ccc(O)c(/C=N/n2c(-c3ccco3)csc2=Nc2cccnc2)c1 6.77%, CN=c1scc(C)n1/N=C/c1ccc2c(c1)OCO2 13.4%, Oc1ccc(/C=N/n2c(-c3ccco3)csc2=Nc2cccnc2)c(O)c1 21%, CN1CCN(CC(O)COc2ccccc2)CC1 (stereo unspecified) -7.2%, CCCCNc1oc(-c2cccs2)nc1S(=O)(=O)c1ccccc1 -0.64%, CC(C)(CNC(=O)c1cccs1)CNC(=O)c1cccs1 0.17%, O=C(CSc1nccc(=O)[nH]1)NCc1ccc2c(c1)OCO2 3.96%, CCOC(=O)N1CCN(CC(O)COCCC23CC4CC(CC(C4)C2)C3)CC1 (stereo unspecified) 13.8%, O=C1CCCc2c1sc1nc3n(c(=O)c21)CCCCC3 2.33%, O=c1c2c3c(sc2nc2n1CCCCC2)CCCCC3 0.94%, Nc1ncnc2c1CN(Cc1ccccc1)CC2 -5.85%
